Experimental findings from a collection of fitness landscapes (doi:10.1016/j.celrep.2020.107928) are described below.

B1: Caulobacter ParB omega fusion; a variant is named by its letters at X, in order, B8GW30 (parent)
chain: MESVVVGEPGMSEGRRGLGRGLSALLGEVDAAPAQAPGEQLGGSREAPIEILQRNPDQPRRTFREEDLEDLSNSIREKGVLQPILVRPSPDTAGEYQIVAGERAWRAAQRAGLKTVPIMVRELDDLAVLEIGIIENVQRADLNVLEEALSYKVLMEKFERTQENIAQTIGKSXSHVANXMRLLXLPDEVQSYLVSGELTAXHARAIAAAADPVALAKQIIEGGLSVRETEALARKAPNLSAGKSKGGRPPRVKDTDTQALESDLSSVLGLDVSIDHRGSTGTLTITYATLEQLDDLCNRLTRGI

Over roughly 81,000 sequences, “one-hybrid fitness for binding NBS DNA” has its median near -0.1; the highest 2% begin near 0.36. The list comes from a sample in which the highest values are over-represented; it also holds similar and randomly drawn sequences.

In this experiment the parent is B1. In words: one-hybrid fitness for binding NBS DNA (the Noc-binding site; scaled: cognate 1, non-cognate 0); higher = stronger binding. The settings on record: with NBS DNA site. The method in brief: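 Fitness here means the log change in variant-to-wild-type read ratio between plasmids sequenced before and after selection. That scale was set so cognate equals 1 and non-cognate equals 0. The selection was a bacterial one-hybrid screen of Caulobacter ParB libraries, four specificity codons randomised, in E. coli USO carrying a HIS3 reporter with the site 19 bp from the promoter, grown 48 hours at 37°C on M9-minus-histidine with 0.1 mM IPTG and 5 mM 3-AT.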
With IRVQ, the “one-hybrid fitness for binding NBS DNA” value was 0.203.
For VYLC the value was at most 0.2; for TESV, at most 0.2.
Take QVNP: the “one-hybrid fitness for binding NBS DNA” value was at most 0.2.
For GTKF the value was at most 0.2.
For LEMR the value was at most 0.2; for RFPS, at most 0.2.
For QVIH the value was at most 0.2.
Take GACL: the “one-hybrid fitness for binding NBS DNA” value is at most 0.2.
For RSVR the value was 0.293.
With RWYM, the “one-hybrid fitness for binding NBS DNA” value is at most 0.2.
For RLKH the value was 0.35; for RFVR, at most 0.2.
Consider RLVR, for which the “one-hybrid fitness for binding NBS DNA” value came to 0.257.
For RWKM the value was at most 0.2; for RFKR, 0.522; for RLKR, 0.686.
RSKN: the “one-hybrid fitness for binding NBS DNA” value was at most 0.2.
For RSKR the value was 0.682; for RWVM, 0.413; for NFKR, at most 0.2.
On to YFYC, for which the “one-hybrid fitness for binding NBS DNA” value is at most 0.2.
For QASC the value was at most 0.2; for LDYW, at most 0.2.
For GGII the value was at most 0.2; for RPKR, at most 0.2; for RWKP, at most 0.2.
For RHKR, the “one-hybrid fitness for binding NBS DNA” value was determined as 0.701.
For RCKR the value was 0.76.
For RDKR the value was at most 0.2; for RHVR, 0.248; for RWVR, 0.259.
For RWKR the value was 0.372; for RHKH, 0.326.
Regarding FTQR, the “one-hybrid fitness for binding NBS DNA” value was at most 0.2.
With PCEF, the “one-hybrid fitness for binding NBS DNA” value is at most 0.2.
For PQIS the value was at most 0.2.
In the case of NIFS, the “one-hybrid fitness for binding NBS DNA” value was at most 0.2.
For NWPM the value was at most 0.2; for QHVW, at most 0.2.
On to NGRT, for which the “one-hybrid fitness for binding NBS DNA” value was at most 0.2.
For SSRN the value was at most 0.2.
As to GTQF, the “one-hybrid fitness for binding NBS DNA” value is at most 0.2.
For the variant RRPC, the “one-hybrid fitness for binding NBS DNA” value was 0.249.
As to RRIS, the “one-hybrid fitness for binding NBS DNA” value was 0.661.
Consider RCIC, for which the “one-hybrid fitness for binding NBS DNA” value is at most 0.2.
For RRIH the value was 0.338; for RRES, 0.578.
Take RCRN: the “one-hybrid fitness for binding NBS DNA” value worked out at 0.23.
Regarding RRYN, the “one-hybrid fitness for binding NBS DNA” value was determined as 0.26.
As for RCES, the “one-hybrid fitness for binding NBS DNA” value came out at 0.207.
With RRRN, the “one-hybrid fitness for binding NBS DNA” value stood at 0.618.
As to RREN, the “one-hybrid fitness for binding NBS DNA” value is at most 0.2.
Consider RRIN, for which the “one-hybrid fitness for binding NBS DNA” value was 0.206.
Take RRIC: the “one-hybrid fitness for binding NBS DNA” value worked out at 0.399.
For NKTG the value was at most 0.2.
Consider YEAN, for which the “one-hybrid fitness for binding NBS DNA” value is at most 0.2.
In the case of WTTS, the “one-hybrid fitness for binding NBS DNA” value was at most 0.2.
In the case of MTMK, the “one-hybrid fitness for binding NBS DNA” value was at most 0.2.
As to HRPA, the “one-hybrid fitness for binding NBS DNA” value is at most 0.2.
In the case of GPSL, the “one-hybrid fitness for binding NBS DNA” value was at most 0.2.
For CRYG the value was at most 0.2.
RRYD: the “one-hybrid fitness for binding NBS DNA” value is at most 0.2.
For RRPN the value was at most 0.2.
As to RRRP, the “one-hybrid fitness for binding NBS DNA” value amounted to 0.283.
For RRRS the value was 0.74.
For RRPS the value was 0.568; for RPYS, at most 0.2.
Turning to RRPD, the “one-hybrid fitness for binding NBS DNA” value was at most 0.2.
For RRYS the value was 0.661; for RRRD, 0.202.
For the variant VRHA, the “one-hybrid fitness for binding NBS DNA” value was at most 0.2.
As to LNEM, the “one-hybrid fitness for binding NBS DNA” value is at most 0.2.
For ADCG the value was at most 0.2; for SSQM, at most 0.2.
For DSAV the value was at most 0.2.
Turning to PELK, the “one-hybrid fitness for binding NBS DNA” value was at most 0.2.
For STQD the value was at most 0.2; for GVGA, at most 0.2; for SIFQ, at most 0.2.
For KCTT the value was at most 0.2.
For KRTN the value was at most 0.2; for KRTT, 0.583.
Take NRTT: the “one-hybrid fitness for binding NBS DNA” value is at most 0.2.
For KRTS, the “one-hybrid fitness for binding NBS DNA” value was found to be 0.448.
For KRTR the value was 0.563; for KPTR, at most 0.2; for KRTP, at most 0.2.
KCTR: the “one-hybrid fitness for binding NBS DNA” value is at most 0.2.
Consider EFMG, for which the “one-hybrid fitness for binding NBS DNA” value is at most 0.2.
For the variant NTNM, the “one-hybrid fitness for binding NBS DNA” value was at most 0.2.
For VSAH the value was at most 0.2; for AAKR, 0.205; for NKSI, at most 0.2.
For GMFR the value was at most 0.2.
In the case of SFAG, the “one-hybrid fitness for binding NBS DNA” value was at most 0.2.
For the variant TRRR, the “one-hybrid fitness for binding NBS DNA” value was 0.682.
For the variant TCNR, the “one-hybrid fitness for binding NBS DNA” value was at most 0.2.
For TRHN the value was at most 0.2; for TRNR, 0.466.
Regarding TCGR, the “one-hybrid fitness for binding NBS DNA” value is at most 0.2.
TRGR: the “one-hybrid fitness for binding NBS DNA” value came out at 0.389.
Regarding ARGR, the “one-hybrid fitness for binding NBS DNA” value is at most 0.2.
Consider TRHR, for which the “one-hybrid fitness for binding NBS DNA” value was found to be 0.409.
For TRYR the value was 0.301; for TCRR, 0.333.
As to TCHR, the “one-hybrid fitness for binding NBS DNA” value was at most 0.2.
As to TRDR, the “one-hybrid fitness for binding NBS DNA” value was at most 0.2.
As for RYPE, the “one-hybrid fitness for binding NBS DNA” value was at most 0.2.
For FLFY the value was at most 0.2; for CVRG, at most 0.2; for MMMT, at most 0.2.
For PQRS the value was at most 0.2.
Regarding PARP, the “one-hybrid fitness for binding NBS DNA” value is at most 0.2.
For AWAT the value was at most 0.2.
With NMTI, the “one-hybrid fitness for binding NBS DNA” value was at most 0.2.
As for LVAP, the “one-hybrid fitness for binding NBS DNA” value was at most 0.2.
As to RIFS, the “one-hybrid fitness for binding NBS DNA” value stood at 0.214.
With RIWS, the “one-hybrid fitness for binding NBS DNA” value came out at 0.397.
For RIWD the value was at most 0.2; for RIIS, at most 0.2.
For RIWP the value was at most 0.2; for RIRS, 0.56.
For RIYS the value was 0.413; for RIDS, at most 0.2; for RIRP, at most 0.2.
In the case of RIRD, the “one-hybrid fitness for binding NBS DNA” value was at most 0.2.
For RINS the value was 0.445; for RIND, at most 0.2; for DTYS, at most 0.2.
In the case of SANL, the “one-hybrid fitness for binding NBS DNA” value was at most 0.2.
For RGWI the value was at most 0.2; for YSMI, at most 0.2.
For YTKY the value was at most 0.2; for IQNI, at most 0.2.
For the variant RIHD, the “one-hybrid fitness for binding NBS DNA” value is at most 0.2.
In the case of RIHN, the “one-hybrid fitness for binding NBS DNA” value was at most 0.2.
For RIHS the value was 0.381; for NKNM, at most 0.2; for QYRV, 0.392.
WYVV: the “one-hybrid fitness for binding NBS DNA” value is at most 0.2.
Consider IYIV, for which the “one-hybrid fitness for binding NBS DNA” value was at most 0.2.
For IYPV the value was 0.41; for IYVV, at most 0.2.
For WYRV the value was at most 0.2; for WYCV, 0.366; for QYKV, 0.372.
For the variant QYSV, the “one-hybrid fitness for binding NBS DNA” value is at most 0.2.
In the case of QYVV, the “one-hybrid fitness for binding NBS DNA” value is at most 0.2.
For QYYV the value was at most 0.2; for QYDV, at most 0.2; for YGDI, at most 0.2.
Consider FTRD, for which the “one-hybrid fitness for binding NBS DNA” value was at most 0.2.
